Source: PubChem BioAssay (NCI)
Compounds without any hit were thinned out: in the full panel of roughly 83,000, 20% have a hit.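 For each line, cells grew in 96-well plates with the test compound present at a single concentration for 48 hours.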 Calls of active or inactive are those of the source. Rule for the calls: active = growth percent below 10; inactive = the rest.

Tests used:
Test in all cases: NCI-60 one-dose screen, 48 h (100 = growth as untreated, 0 = no growth, -100 = all killed)
Conditions in all cases: 10 µM unless noted
[1] = system: SK-MEL-2 melanoma
[2] = system: EKVX NSCLC
[3] = system: SN12C renal
[4] = system: UO-31 renal
[5] = system: TK-10 renal
[6] = system: ACHN renal
[7] = system: CAKI-1 renal
[8] = system: A498 renal
[9] = system: CCRF-CEM leukemia
[10] = system: MOLT-4 leukemia

Measured: growth

c1ccc(CN=C(NCc2ccccc2)NCc2ccccc2)cc1
inactive: [1] 60.5% | [2] 28.2% | [3] 72.2% | [4] 61.3% | [5] 58.6% | [6] 73.1% | [7] 84.8% | [8] 84.7% | [9] 65.5% | [10] 70.7%

Cc1nn(-c2nc3ccccc3s2)c(C)c1Oc1ccccc1O
inactive: [2] 93.2% | [3] 73.2% | [4] 38.9% | [5] 100% | [6] 57.8% | [7] 98.8% | [8] 51.7% | [9] 76.6% | [10] 31.6%
active: [1] -9.64%

C(=C1c2ccccc2-c2ccccc21)c1ccccn1
inactive: [1] 54.2% | [2] 70.6% | [3] 80.3% | [4] 79.6% | [5] 91.7% | [6] 96.5% | [7] 52% | [8] 97.8% | [9] 85.5% | [10] 67.3%

O=C(COc1cccc(/C=C2\Oc3ccc4ccccc4c3C2=O)c1)c1ccc([N+](=O)[O-])cc1
inactive: [1] 44.3% | [2] 85.4% | [3] 98.2% | [5] 99.9% | [6] 98.4% | [7] 69.3% | [8] 108% | [9] 35.7% | [10] 32%
active: [4] -41.6%

Cc1cc(=O)[nH]c(/C(=N/Nc2ccccc2)C(=O)c2ccc(Cl)cc2)n1
inactive: [1] 102% | [2] 103% | [3] 93.2% | [4] 116% | [5] 65.5% | [6] 111% | [7] 104% | [8] 84% | [9] 66% | [10] 39.8%

COc1cc(-c2nc3nc4sc(C)c(C)c4c(=O)n3[nH]2)cc(OC)c1OC
inactive: [1] 80.1% | [2] 88% | [3] 93.6% | [4] 54.7% | [5] 110% | [6] 83.2% | [7] 61.8% | [8] 74.5% | [9] 61% | [10] 68.3%

NS(=O)(=O)c1ccc(-n2ncc3c(NC4CCCCC4)ncnc32)cc1
inactive: [1] 103% | [2] 102% | [3] 97.5% | [5] 107% | [6] 92.3% | [7] 39.6% | [8] 106% | [9] 82.3% | [10] 72.6%
active: [4] 0.88%

CC[C@@H](C)/C=C(C)/C=C/C(O)=C1\C(=O)N[C@@H](Cc2ccc(OC(=O)[C@@](OC)(c3ccccc3)C(F)(F)F)cc2)C1=O
inactive: [1] 80.2% | [2] 54.1% | [3] 86.5% | [4] 70.9% | [5] 96.8% | [6] 103% | [7] 30.5% | [8] 64.7% | [9] 29.7% | [10] 41.6%

CC(=O)Nc1c(Cl)cc2c(c1Cl)Cc1ccccc1-2
inactive: [1] 93.8% | [2] 64.3% | [3] 90.9% | [4] 69.2% | [5] 115% | [6] 100% | [7] 86.1% | [8] 93.7% | [9] 102% | [10] 93%

COC(=O)c1cc2c(/C=C3/NC(=S)NC3=O)coc2n1C
inactive: [1] 107% | [2] 93.4% | [3] 118% | [4] 50% | [5] 89.9% | [6] 95.2% | [7] 74.4% | [8] 99.6% | [9] 85.2% | [10] 99.9%

COc1ccc(CNC(=O)c2c(C)n([O-])c3cc(F)c(F)cc3[n+]2=O)cc1
active: [4] -32.4%
inactive: [1] 88.1% | [2] 89.2% | [3] 95.2% | [5] 102% | [6] 98.7% | [7] 152% | [8] 95.1% | [9] 90.8% | [10] 97%
